According to PubChem BioAssay (NCATS):
Values joined by “and” are separate entries in the source; they are usually repeats but may differ in a detail not shown here. Equal entries are not always repeated. Results filed as inconclusive are left out. Active and inactive are the calls of the source. Unless noted, calls follow the shape of the dose curve; as a rule, active = well fitted curve in the direction sought with a large enough effect; inconclusive = small, poorly fitted or top-dose-only effect, or another doubt; inactive = no such curve, though single readings can be large; an effect the other way counts as inactive or inconclusive.

Key:
[1] = qHTS assay for small molecule disruptors of the mitochondrial membrane potential - 1 hr assay (AID 651754; calls by dose curve; also: % is scaled to controls: 0 for no effect and ±100 for the full control effect; nearly all actives have a fitted effect of over 35% in size)
Method in brief: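 Mitochondrial potential in living HepG2 cells after 1 hr compound treatment at 37C was read with Mito-MPS dye added for a further 30 min. Red aggregate and green monomer fluorescence were measured; loss of potential leaves dye as cytoplasmic monomers.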

[2] = qHTS assay for small molecule disruptors of the mitochondrial membrane potential - 5 hr assay (AID 651755; calls by dose curve; also: % is scaled to controls: 0 for no effect and ±100 for the full control effect; nearly all actives have a fitted effect of over 40% in size)
Method in brief: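 Seed HepG2 overnight, add compound, incubate 5 hr at 37C and 5% CO2, stain 30 min with Mito-MPS, then measure monomer (490/535 nm) and aggregate (540/590 nm) fluorescence.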

[3] = target: Tumor necrosis factor (Homo sapiens) (UniProt P01375); assay: qHTS assay to identify small molecules that stimulate Tumor Necrosis Factor-alpha (TNF-alpha) secretion (AID 651757; active = well fitted curve in the direction sought with a large enough effect in the signal ratio; the % refers to the signal ratio; also: 0% is about no effect)
Sequence of Tumor necrosis factor (Homo sapiens) (P01375 whole entry, looked up): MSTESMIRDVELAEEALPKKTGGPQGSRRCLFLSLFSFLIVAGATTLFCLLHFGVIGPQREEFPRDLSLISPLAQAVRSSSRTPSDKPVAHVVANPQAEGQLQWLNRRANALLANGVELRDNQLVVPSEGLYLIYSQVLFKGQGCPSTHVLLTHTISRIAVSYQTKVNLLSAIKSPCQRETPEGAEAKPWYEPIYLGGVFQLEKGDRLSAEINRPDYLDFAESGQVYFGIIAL
Method in brief: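 Secreted TNF-alpha quantified by TR-FRET sandwich of two labeled anti-TNF-alpha antibodies, incubated 3 hr at room temperature. Preceded by 17 hr, 37 C compound treatment of THP-1 cells at 3000 cells/well.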

[4] = qHTS assay to identify small molecules that stimulate interleukin-8 (IL-8) secretion (AID 651758; active = well fitted activation curve with a large enough effect in the signal ratio; the % refers to the signal ratio; also: 0% is about no effect)
Method in brief: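 Quantitative HTS in THP-1 monocytic cells at 2000 cells per well, with 16 hrs compound incubation at 37 C. IL-8 in the medium was then quantified by HTRF immunoassay, read after 1-3 hrs at room temperature.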

[5] = qHTS assay for environmental chemicals that activate the Aryl hydrocarbon Receptor (AhR) signaling pathway (AID 651777); conditions: 1A2-DRE human hepatoma cells, luciferase, 24 h; activation: active compounds read high; also: % of control where 0% means no effect; nearly all actives have a fitted effect of over 15% in size
Method in brief: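 Luminescence read-out: One-Glo added for 30 min at RT after 24 hr compound treatment (37 C, 5% CO2) of human hepatoma cells expressing a DRE/CYP1A2 promoter–luciferase reporter; increased signal indicates AhR activation.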

[6] = target: Peroxisome proliferator-activated receptor alpha (Homo sapiens) (UniProt Q07869); assay: qHTS assay for small molecule agonists of the peroxisome proliferator-activated receptor alpha (PPARalpha) signaling pathway (AID 651778); conditions: PathHunter PPARalpha complementation, chemiluminescence, 6 h; active compounds read high; also: % of control where 0% means no effect
Sequence of Peroxisome proliferator-activated receptor alpha (Homo sapiens) (Q07869 whole entry, looked up): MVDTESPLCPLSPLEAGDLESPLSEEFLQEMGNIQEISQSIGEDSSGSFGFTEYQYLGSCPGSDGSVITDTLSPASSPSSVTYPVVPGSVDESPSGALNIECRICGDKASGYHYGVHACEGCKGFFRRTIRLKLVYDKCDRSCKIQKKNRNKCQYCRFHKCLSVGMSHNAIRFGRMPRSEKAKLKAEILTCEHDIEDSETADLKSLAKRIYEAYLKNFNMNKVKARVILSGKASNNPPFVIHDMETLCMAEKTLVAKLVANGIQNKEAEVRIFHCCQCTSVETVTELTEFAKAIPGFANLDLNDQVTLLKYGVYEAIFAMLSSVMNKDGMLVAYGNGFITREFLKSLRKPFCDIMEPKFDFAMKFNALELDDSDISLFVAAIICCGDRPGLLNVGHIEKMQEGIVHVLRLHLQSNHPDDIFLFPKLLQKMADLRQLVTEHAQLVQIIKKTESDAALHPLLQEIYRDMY
Method in brief: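 Cells plated at 2,000/well and held overnight at 37 C, 5% CO2, then compound added by pin tool for 6 hr; after PathHunter detection reagent and 60 min at room temperature, chemiluminescence from enzyme complementation was read.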

[7] = target: Nuclear receptor ROR-gamma (Homo sapiens) (UniProt P51449); assay: qHTS assay for small molecule antagonists of the retinoid-related orphan receptor gamma (ROR-gamma) signaling pathway (AID 651802);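 also: CHO cells with doxycycline-induced ROR-gamma expression; luciferase reporter luminescence driven by ROR response element; series mostly up to about 92 µM; % is scaled to controls: 0 for no effect and ±100 for the full control effect; nearly all actives have a fitted effect of over 60% in size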
Sequence of Nuclear receptor ROR-gamma (Homo sapiens) (P51449 whole entry, looked up): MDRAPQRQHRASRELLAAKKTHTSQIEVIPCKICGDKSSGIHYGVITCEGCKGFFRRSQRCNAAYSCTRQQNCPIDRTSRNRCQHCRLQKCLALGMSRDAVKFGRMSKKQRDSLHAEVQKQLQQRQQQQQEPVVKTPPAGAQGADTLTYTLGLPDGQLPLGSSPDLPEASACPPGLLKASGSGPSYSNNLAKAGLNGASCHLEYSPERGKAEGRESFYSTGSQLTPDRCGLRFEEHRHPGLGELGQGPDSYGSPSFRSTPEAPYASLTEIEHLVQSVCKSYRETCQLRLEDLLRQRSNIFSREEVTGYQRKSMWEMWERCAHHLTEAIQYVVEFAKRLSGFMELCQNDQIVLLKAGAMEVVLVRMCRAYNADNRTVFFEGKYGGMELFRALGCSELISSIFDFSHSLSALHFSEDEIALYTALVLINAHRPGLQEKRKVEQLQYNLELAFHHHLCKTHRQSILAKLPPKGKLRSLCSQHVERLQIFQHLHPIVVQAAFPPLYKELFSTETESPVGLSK
Method in brief: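 Luminescence (One-Glo, 30 min RT) measured 16 h after compound addition and doxycycline induction at 37C. Reporter: RORE-luciferase under TET-inducible ROR-gamma in CHO cells.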

[8] = qHTS assay for small molecule agonists of the antioxidant response element (ARE) signaling pathway measured by Nrf2-dependant transcriptional activity (AID 720636; active = well fitted curve in the direction sought with a large enough effect in the repeat runs; an effect the other way counts as inactive or inconclusive;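 also: HepG2 cells with an ARE-driven luciferase reporter; % of control where 0% means no effect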)
Method in brief: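 HepG2 ARE-luc reporter line, 1% dialyzed FBS; 6 hr attachment at 37 C, compound pinned in, 16 hr at 37 C/5% CO2; ONE-Glo, 30 min RT, luminescence read.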

[9] = qHTS assay for small molecule agonists of the antioxidant response element (ARE) signaling pathway measured by Nrf2-dependant transcriptional activity - cell viability counter screen (AID 720653; active = well fitted curve in the direction sought with a large enough effect in the repeat runs; an effect the other way counts as inactive or inconclusive; also: % is scaled to controls: 0 for no effect and ±100 for the full control effect); conditions: ARE-bla HepG2 viability, CellTiter-Glo ATP luminescence, 16 h; active compounds read low
Method in brief: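 ARE-bla HepG2 cells (2,000/well) rested 5 hrs at 37C/5% CO2, then exposed to compounds in DMSO for 16 hrs. Viability was read in the same wells as intracellular ATP by luminescence, 30 min at room temperature after reagent addition.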

[10] = qHTS assay for cell viability of HEK293 cells (AID 743288); conditions: ATP luminescence (CellTiter-Glo), 18 h, active compounds read low; also: % is scaled to controls: 0 for no effect and ±100 for the full control effect; nearly all actives have a fitted effect of over 50% in size
Method in brief: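 After 18 h compound exposure at 37 C, parental HEK293 cells (2,000/well) are lysed with CellTiter-Glo and luminescence is read following 30 min at room temperature.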

[11] = qHTS assay for cell viability of the p53RE-bla HCT-116 cell line (AID 743292); also: % is scaled to controls: 0 for no effect and ±100 for the full control effect; nearly all actives have a fitted effect of over 55% in size
Method in brief: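 Luminescent ATP quantitation (CellTiter-Glo) served as the viability read-out; reagent was added after 16 h compound exposure at 37 C and read after 30 min at room temperature. Cells: p53RE-bla HCT-116, 4,000 per well.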

[12] = target: Nuclear receptor subfamily 1 group I member 2 (Rattus norvegicus) (UniProt Q9R1A7); assay: qHTS assay for small molecule activators of the rat pregnane X receptor (rPXR) signaling pathway (AID 651751; call rule not given here; also: 0% is about no effect); conditions: rPXR reporter cells, luciferase (One-Glo), 24 h
Sequence of Nuclear receptor subfamily 1 group I member 2 (Rattus norvegicus) (Q9R1A7 whole entry, looked up): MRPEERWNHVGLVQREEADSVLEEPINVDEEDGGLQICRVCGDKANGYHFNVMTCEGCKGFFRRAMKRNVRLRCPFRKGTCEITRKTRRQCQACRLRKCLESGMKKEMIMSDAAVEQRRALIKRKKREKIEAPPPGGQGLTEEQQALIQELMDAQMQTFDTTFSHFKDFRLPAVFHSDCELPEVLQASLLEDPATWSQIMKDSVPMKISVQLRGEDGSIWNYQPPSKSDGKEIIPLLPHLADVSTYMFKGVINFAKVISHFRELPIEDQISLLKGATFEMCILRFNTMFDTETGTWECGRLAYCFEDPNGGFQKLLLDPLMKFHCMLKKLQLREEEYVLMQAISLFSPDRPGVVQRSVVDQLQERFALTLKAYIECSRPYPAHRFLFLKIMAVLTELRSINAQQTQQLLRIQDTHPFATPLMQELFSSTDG

[13] = qHTS assay for small molecule activators of the human pregnane X receptor (PXR) signaling pathway (AID 720659; call rule not given here; also: 0% is about no effect)
[14] = qHTS assay for small molecule antagonists of the retinoid-related orphan receptor gamma (ROR-gamma) signaling pathway - cell viability counter screen (AID 720652; active = well fitted curve in the direction sought with a large enough effect in the repeat runs; an effect the other way counts as inactive or inconclusive;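 also: CHO reporter cells with doxycycline-induced ROR-gamma expression; series mostly up to about 92 µM; compound exposure lasted 16 hr before ATP read; % is scaled to controls: 0 for no effect and ±100 for the full control effect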)
Method in brief: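 Cytotoxicity counter screen: intracellular ATP (CellTiter-Glo luminescence) measured in the doxycycline-induced CHO RORE-luciferase reporter line after 16 hr compound exposure at 37 C, 5% CO2.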

CC1(N)CCC(C(C)(C)N)CC1 (configuration not stated)
inactive: Potency [1] | Potency [2] | Potency [3] | Potency [4] | activation [5] -0.642% | max response [6] 0.74% | Potency [7] | outcome [8] | max response [9] 1.22% | max response [10] 3.33% | Potency [11] | max response [12] 1.15% | outcome [13]

O=C(O)c1ccccc1Cl
inactive: Potency [1] | Potency [2] | Potency [3] | Potency [4] | activation [5] -2.05% | max response [6] -0.83% | Potency [7] | outcome [8] | Potency [14] | max response [9] -0.91% | max response [10] -4.79% | Potency [11] | max response [12] 1.04% | outcome [13]

Cc1ccc2cccnc2c1
inactive: Potency [1] | Potency [2] | Potency [3] | Potency [4] | activation [5] 0.306% | max response [6] -8.31% | Potency [7] | outcome [8] | Potency [14] | max response [9] 0.459% | max response [10] 6.13% | Potency [11] | max response [12] -2.67%

Cc1ccc(C)c(N)c1
inactive: Potency [1] | Potency [2] | Potency [3] | Potency [4] | activation [5] -0.892% | max response [6] 7.66% | Potency [7] | outcome [8] | Potency [14] | max response [9] 0.0142% | max response [10] -4.96% | Potency [11] | max response [12] -4.19% | outcome [13]

Cc1cccc(C)c1O
inactive: Potency [1] | Potency [2] | Potency [3] | Potency [4] | activation [5] 0.0984% | max response [6] -7.29% | Potency [7] | outcome [8] | Potency [14] | max response [9] 8.44% | max response [10] 0.15% | Potency [11] | max response [12] 2.68% | outcome [13]

O=C1OC(=O)c2c(Br)c(Br)c(Br)c(Br)c21
inactive: Potency [1] | Potency [2] | Potency [3] | Potency [4] | activation [5] -1.58% and 0.554% | max response [6] 0.713% and 0.326% | outcome [8] | Potency [14] | max response [9] -8.33% and -1.37% | max response [10] 2.2% and -6.24% | Potency [11] | max response [12] -2.83% and 0.309% | outcome [13]

CC(O)COC(C)(C)C (configuration not stated)
inactive: Potency [1] | Potency [2] | Potency [3] | Potency [4] | activation [5] -0.0727% | max response [6] -3.92% | Potency [7] | outcome [8] | Potency [14] | max response [9] 7.93% | max response [10] -14.3% | Potency [11] | max response [12] 2.3% | outcome [13]

Cc1cccc([N+](=O)[O-])c1C(=O)O
inactive: Potency [1] | Potency [2] | Potency [3] | Potency [4] | activation [5] -0.538% | max response [6] 4.5% | Potency [7] | outcome [8] | Potency [14] | max response [9] 0.554% | max response [10] -0.404% | Potency [11] | max response [12] 12.6% | outcome [13]

COC(=O)CCC(=O)OC
inactive: Potency [1] | Potency [2] | Potency [3] | Potency [4] | max response [6] 7.56% | Potency [7] | outcome [8] | max response [9] -12.8% | max response [10] 2.75% | Potency [11] | max response [12] 1.71% | outcome [13]

CC(CCl)OC(C)CCl (configuration not stated)
inactive: Potency [1] | Potency [2] | Potency [3] | Potency [4] | max response [6] 4.09% | outcome [8] | Potency [14] | max response [9] 6.29% | max response [10] -14.3% | Potency [11] | max response [12] 2.99% | outcome [13]

O=Cc1ccc(CO)o1
inactive: Potency [1] | Potency [2] | Potency [3] | Potency [4] | activation [5] -1.71% | max response [6] -3.35% | Potency [7] | outcome [8] | Potency [14] | max response [9] -0.711% | max response [10] 6.14% | Potency [11] | max response [12] 1.25% | outcome [13]

ON=C1CCCCC1
inactive: Potency [1] | Potency [2] | Potency [3] | Potency [4] | activation [5] 0.388% | max response [6] 1.6% | Potency [7] | outcome [8] | Potency [14] | max response [9] 5.44% | max response [10] 1.04% | Potency [11] | max response [12] 3.07% | outcome [13]

C=Cc1ccc(C=C)cc1
inactive: Potency [1] | Potency [2] | Potency [3] | Potency [4] | activation [5] 7.35% | max response [6] -4.42% | Potency [7] | outcome [8] | Potency [14] | max response [9] -7.35% | max response [10] -2.33% | Potency [11] | max response [12] -2.76% | outcome [13]

OC1CCCC1
inactive: Potency [1] | Potency [2] | Potency [3] | Potency [4] | activation [5] -0.947% | max response [6] 1.11% | Potency [7] | outcome [8] | Potency [14] | max response [9] -3.18% | max response [10] 3.74% | Potency [11] | max response [12] -2.46% | outcome [13]

c1ccsc1
inactive: Potency [1] | Potency [2] | Potency [3] | Potency [4] | activation [5] -0.706% | max response [6] -6.32% | Potency [7] | outcome [8] | max response [9] 9% | max response [10] 6.51% | Potency [11] | max response [12] -1.04% | outcome [13]
